Measurements from the supplement of paper PMC10849652.
About 7,900 targets were measured; listed, in parts, are those with a hit and a random draw of the rest. About 0.6% of all pairs of compound and target were hits.

What was measured:
Assay in all cases: log2 fold change, soluble protein after heating vs DMSO (PISA); higher = thermal stabilisation; K562 cells, 10 uM, 30 min; active = over 0.2 and 3.5 SD of the protein, either way, in both replicates (recomputed)
[1] = compound: C1COCCN1CCN2C3=CC=CC=C3N=C2NC(=O)C4=CC(=CC=C4)[N+](=O)[O-] [IRAK-1-4 Inhibitor I]
Procedure, shortened: (§1)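 Quantification of soluble protein used TMTpro 16plex LC-MS/MS, with channel sums equalised. Samples were the supernatant after 21,000xg for 90 min of pooled aliquots from K562 cells (2×10^6 cells/mL) treated with 10 μM compound for 30 min, heated for 3 min over 48°C-58°C, and extracted in PBS with 0.5% NP-40 at 4°C. Values, from duplicates, describe thermal stability against control samples on a log2 fold-change scale.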

[2] = compound: C=CC(=O)N1CCC[C@@H](n2nc(-c3ccc(Oc4ccccc4)cc3)c3c(N)ncnc32)C1 [ibrutinib]
Procedure, shortened: as §1

[3] = compound: CC(=O)c1cnc2ccc(-c3cc(Cl)c(O)c(Cl)c3)nc2c1N[C@H]1CC[C@H](CN(C)C)CC1
Procedure, shortened: as §1

[4] = compound: CC(C)(O)CC(=O)NCCn1ccc2ncnc(Nc3ccc(Oc4cccc(C(F)(F)F)c4)c(Cl)c3)c21
Procedure, shortened: as §1

[5] = compound: CC(C)C1=C2N=C(C=C(N2N=C1)NCC3=CC=CC=C3)NCCCCCCN
Procedure, shortened: as §1

[6] = compound: CC(C)N(C[C@H]1O[C@@H](n2cnc3c(N)ncnc32)[C@H](O)[C@@H]1O)[C@H]1C[C@@H](CCc2nc3cc(C(C)(C)C)ccc3[nH]2)C1 [pinometostat]
Procedure, shortened: as §1

[7] = compound: CC1=C(C2=C(C=C1)C(=O)C3=CC=CC=C3N2CCCN)C
Procedure, shortened: as §1

[8] = compound: CC(C)(C)Cn1c(N)nc2ccc(-c3[nH]c(C(C)(C)C)nc3-c3ccc(F)cc3)nc21 [ralimetinib]
Procedure, shortened: as §1

[9] = compound: CC(C)C[C@@H](C=O)NC(=O)[C@H](CC(C)C)NC(=O)[C@H](CC(C)C)NC(=O)OCc1ccccc1
Procedure, shortened: as §1

[10] = compound: CC1=C(C(CC(=O)N1)C2=CC=C(C=C2)C(F)(F)F)C(=O)NC3=C(C=C4C(=C3)C=NN4)F
Procedure, shortened: as §1

Measured: log2 fold change

RAPGEF4 (UniProt Q8WZA2)
inactive: [1] -0.184 | [2] -0.025 | [3] -0.022 | [4] 0.065 | [5] 0.089 | [6] -0.096 | [7] 0.109

RRS1 (UniProt Q15050)
active: [7] -1
inactive: [1] -0.084 | [2] 0.04 | [3] 0.217 | [8] 0.118 | [4] 0.229 | [5] 0.312 | [9] 0.067 | [6] 0.297 | [10] -0.11

RB1CC1 (UniProt Q8TDY2)
UniProt Q8TDY2, sequence (Q8TDY2 whole entry, looked up): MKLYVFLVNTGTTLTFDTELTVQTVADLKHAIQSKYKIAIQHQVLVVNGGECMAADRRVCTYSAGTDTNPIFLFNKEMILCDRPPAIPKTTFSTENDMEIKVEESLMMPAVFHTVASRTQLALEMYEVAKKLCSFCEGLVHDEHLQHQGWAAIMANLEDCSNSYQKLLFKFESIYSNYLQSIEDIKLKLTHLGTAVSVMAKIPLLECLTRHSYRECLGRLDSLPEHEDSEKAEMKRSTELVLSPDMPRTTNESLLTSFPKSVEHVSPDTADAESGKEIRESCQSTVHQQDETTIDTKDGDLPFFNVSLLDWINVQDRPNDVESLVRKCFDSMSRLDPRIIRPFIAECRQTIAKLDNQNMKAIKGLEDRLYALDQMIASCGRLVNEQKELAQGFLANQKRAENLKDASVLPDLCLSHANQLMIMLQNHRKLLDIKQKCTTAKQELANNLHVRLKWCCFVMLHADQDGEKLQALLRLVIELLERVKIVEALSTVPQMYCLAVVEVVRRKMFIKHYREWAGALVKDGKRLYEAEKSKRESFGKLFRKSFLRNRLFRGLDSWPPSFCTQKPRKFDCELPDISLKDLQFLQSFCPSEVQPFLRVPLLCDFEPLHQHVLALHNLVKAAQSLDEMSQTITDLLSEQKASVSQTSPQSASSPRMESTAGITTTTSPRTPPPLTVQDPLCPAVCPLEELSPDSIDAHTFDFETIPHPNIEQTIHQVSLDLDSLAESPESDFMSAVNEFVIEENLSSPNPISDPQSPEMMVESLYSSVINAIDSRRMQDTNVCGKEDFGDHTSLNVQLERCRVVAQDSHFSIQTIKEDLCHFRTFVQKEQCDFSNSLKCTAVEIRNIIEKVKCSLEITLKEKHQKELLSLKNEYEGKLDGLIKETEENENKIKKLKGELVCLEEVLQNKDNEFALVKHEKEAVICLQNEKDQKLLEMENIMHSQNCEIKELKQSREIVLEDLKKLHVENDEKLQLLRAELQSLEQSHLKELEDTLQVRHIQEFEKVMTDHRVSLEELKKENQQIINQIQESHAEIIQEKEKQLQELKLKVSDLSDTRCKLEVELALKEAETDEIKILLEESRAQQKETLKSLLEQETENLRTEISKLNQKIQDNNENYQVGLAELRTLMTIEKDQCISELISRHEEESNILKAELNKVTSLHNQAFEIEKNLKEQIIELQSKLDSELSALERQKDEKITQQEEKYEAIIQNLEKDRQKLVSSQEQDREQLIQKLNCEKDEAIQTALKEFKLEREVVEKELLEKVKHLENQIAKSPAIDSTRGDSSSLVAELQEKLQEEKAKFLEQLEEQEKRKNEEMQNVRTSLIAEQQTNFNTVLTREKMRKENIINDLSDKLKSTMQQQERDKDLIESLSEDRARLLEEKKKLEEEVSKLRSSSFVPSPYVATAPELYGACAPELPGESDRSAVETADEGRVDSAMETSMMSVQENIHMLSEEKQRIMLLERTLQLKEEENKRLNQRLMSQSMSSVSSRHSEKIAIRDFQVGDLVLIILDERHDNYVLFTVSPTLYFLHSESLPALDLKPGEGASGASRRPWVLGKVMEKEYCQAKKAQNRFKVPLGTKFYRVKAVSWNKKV
inactive: [1] 0.092 | [2] 0.094 | [3] 0.045 | [8] 0.089 | [4] -0.11 | [5] 0.045 | [9] 0.03 | [6] -0.023 | [10] -0.015 | [7] 0.041

RPS3 (UniProt P23396)
active: [7] -0.497
inactive: [1] -0.091 | [2] 0.02 | [3] 0.051 | [8] 0.034 | [4] 0.005 | [5] -0.096 | [9] 0.016 | [6] 0.128 | [10] 0.031

SDHAF4 (UniProt Q5VUM1)
inactive: [1] -0.071 | [2] 0.01 | [3] -0.055 | [4] 0.081 | [5] 0.149 | [6] -0.082 | [10] -0.101 | [7] 0.021

RABGAP1L isoform 5 (UniProt Q5R372)
inactive: [1] 0.04 | [2] -0.031 | [3] -0.025 | [4] -0.057 | [5] -0.125 | [6] -0.17 | [10] -0.297 | [7] -0.271

SF3B5 (UniProt Q9BWJ5)
inactive: [1] 0.055 | [2] 0.127 | [3] -0.067 | [4] -0.224 | [5] 0.118 | [6] 0.045 | [10] 0.011 | [7] 0.156

RCOR3 isoform 3 (UniProt Q9P2K3)
inactive: [1] 0.009 | [2] -0.053 | [3] -0.188 | [8] 0.017 | [5] -0.048 | [9] 0.062 | [6] -0.038 | [10] 0.011 | [7] -0.035

RIOK2 (UniProt Q9BVS4)
UniProt Q9BVS4, sequence (Q9BVS4 whole entry, looked up): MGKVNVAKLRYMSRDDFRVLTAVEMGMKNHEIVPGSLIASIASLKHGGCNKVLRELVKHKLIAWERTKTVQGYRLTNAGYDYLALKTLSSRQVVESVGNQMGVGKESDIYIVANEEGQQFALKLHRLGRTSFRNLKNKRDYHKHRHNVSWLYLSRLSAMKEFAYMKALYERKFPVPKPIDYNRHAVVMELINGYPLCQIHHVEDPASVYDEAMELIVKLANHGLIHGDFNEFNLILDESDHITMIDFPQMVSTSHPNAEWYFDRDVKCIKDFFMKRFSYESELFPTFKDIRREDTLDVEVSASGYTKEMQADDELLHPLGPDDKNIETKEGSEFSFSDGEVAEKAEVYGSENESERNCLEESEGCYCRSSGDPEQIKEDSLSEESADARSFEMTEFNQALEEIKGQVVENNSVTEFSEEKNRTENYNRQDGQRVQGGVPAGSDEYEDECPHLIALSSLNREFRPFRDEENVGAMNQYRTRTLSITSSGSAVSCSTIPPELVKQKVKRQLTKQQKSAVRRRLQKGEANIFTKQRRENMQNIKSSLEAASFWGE
active: [3] 0.465
inactive: [1] -0.061 | [2] 0.013 | [8] 0.119 | [4] 0 | [5] -0.014 | [9] 0.084 | [6] 0.132 | [10] -0.014 | [7] -0.068

RTN4IP1 (UniProt Q8WWV3)
inactive: [1] -0.036 | [2] 0.214 | [3] -0.326 | [8] 0.034 | [4] -0.046 | [5] 0.063 | [9] -0.009 | [6] 0.02 | [10] -0.039 | [7] 0.14

SCPEP1 (UniProt Q9HB40)
active: [5] -0.5
inactive: [1] 0.044 | [2] 0.072 | [3] -0.008 | [8] -0.005 | [4] -0.038 | [9] 0.007 | [6] -0.032 | [10] -0.006 | [7] 0.073

SETMAR (UniProt Q53H47)
active: [7] 0.509
inactive: [1] 0.093 | [2] -0.04 | [3] -0.135 | [8] -0.025 | [4] 0.047 | [5] 0.227 | [9] -0.061 | [6] 0.078 | [10] 0.012

RPS6KA1 isoform 2 (UniProt Q15418)
inactive: [1] -0.013 | [2] -0.062 | [3] -0.167 | [4] -0.092 | [5] -0.164 | [9] 0.059 | [6] -0.006 | [10] 0.017 | [7] 0.018
active: [8] -0.429

SIRT2 (UniProt Q8IXJ6)
inactive: [1] 0.047 | [2] -0.003 | [3] -0.003 | [8] -0.023 | [4] 0.041 | [5] -0.033 | [9] 0.028 | [6] -0.002 | [10] -0.075 | [7] -0.022

RPRD1B (UniProt Q9NQG5)
UniProt Q9NQG5, sequence (Q9NQG5 whole entry, looked up): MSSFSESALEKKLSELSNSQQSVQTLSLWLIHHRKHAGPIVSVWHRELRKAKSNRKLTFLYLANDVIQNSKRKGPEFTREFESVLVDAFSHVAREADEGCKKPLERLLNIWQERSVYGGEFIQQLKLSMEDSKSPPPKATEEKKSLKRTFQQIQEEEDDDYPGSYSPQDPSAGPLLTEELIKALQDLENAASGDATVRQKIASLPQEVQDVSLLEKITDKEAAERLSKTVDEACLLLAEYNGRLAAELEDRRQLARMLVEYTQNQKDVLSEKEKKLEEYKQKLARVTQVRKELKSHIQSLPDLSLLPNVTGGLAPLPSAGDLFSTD
inactive: [1] 0 | [2] -0.021 | [3] -0.017 | [8] 0 | [4] -0.06 | [5] -0.018 | [9] -0.028 | [6] -0.038 | [10] 0.022 | [7] 0.104

RRAGB (UniProt Q5VZM2)
inactive: [1] 0.034 | [2] 0.029 | [3] 0.08 | [8] 0.002 | [4] -0.012 | [5] -0.162 | [9] 0.011 | [6] 0.039 | [10] -0.016 | [7] 0.026

RNF187 (UniProt Q5TA31)
inactive: [1] 0.059 | [2] 0.045 | [3] -0.124 | [8] 0.039 | [4] 0.024 | [5] 0.077 | [6] -0.075 | [10] 0.046 | [7] -0.226
active: [9] 0.424

SELENOH (UniProt Q8IZQ5)
inactive: [1] -0.018 | [2] -0.039 | [3] 0.13 | [8] 0.086 | [4] -0.017 | [5] 0.059 | [9] -0.012 | [6] -0.012 | [10] -0.052 | [7] 0.057

SLC1A3 (UniProt P43003)
inactive: [2] 0.168 | [3] 0.056 | [8] 0.058 | [4] 0.007 | [5] 0.238 | [9] -0.064 | [10] 0.018 | [7] 0.029

SLC12A5 (UniProt Q9H2X9)
UniProt Q9H2X9, sequence (Q9H2X9 whole entry, looked up): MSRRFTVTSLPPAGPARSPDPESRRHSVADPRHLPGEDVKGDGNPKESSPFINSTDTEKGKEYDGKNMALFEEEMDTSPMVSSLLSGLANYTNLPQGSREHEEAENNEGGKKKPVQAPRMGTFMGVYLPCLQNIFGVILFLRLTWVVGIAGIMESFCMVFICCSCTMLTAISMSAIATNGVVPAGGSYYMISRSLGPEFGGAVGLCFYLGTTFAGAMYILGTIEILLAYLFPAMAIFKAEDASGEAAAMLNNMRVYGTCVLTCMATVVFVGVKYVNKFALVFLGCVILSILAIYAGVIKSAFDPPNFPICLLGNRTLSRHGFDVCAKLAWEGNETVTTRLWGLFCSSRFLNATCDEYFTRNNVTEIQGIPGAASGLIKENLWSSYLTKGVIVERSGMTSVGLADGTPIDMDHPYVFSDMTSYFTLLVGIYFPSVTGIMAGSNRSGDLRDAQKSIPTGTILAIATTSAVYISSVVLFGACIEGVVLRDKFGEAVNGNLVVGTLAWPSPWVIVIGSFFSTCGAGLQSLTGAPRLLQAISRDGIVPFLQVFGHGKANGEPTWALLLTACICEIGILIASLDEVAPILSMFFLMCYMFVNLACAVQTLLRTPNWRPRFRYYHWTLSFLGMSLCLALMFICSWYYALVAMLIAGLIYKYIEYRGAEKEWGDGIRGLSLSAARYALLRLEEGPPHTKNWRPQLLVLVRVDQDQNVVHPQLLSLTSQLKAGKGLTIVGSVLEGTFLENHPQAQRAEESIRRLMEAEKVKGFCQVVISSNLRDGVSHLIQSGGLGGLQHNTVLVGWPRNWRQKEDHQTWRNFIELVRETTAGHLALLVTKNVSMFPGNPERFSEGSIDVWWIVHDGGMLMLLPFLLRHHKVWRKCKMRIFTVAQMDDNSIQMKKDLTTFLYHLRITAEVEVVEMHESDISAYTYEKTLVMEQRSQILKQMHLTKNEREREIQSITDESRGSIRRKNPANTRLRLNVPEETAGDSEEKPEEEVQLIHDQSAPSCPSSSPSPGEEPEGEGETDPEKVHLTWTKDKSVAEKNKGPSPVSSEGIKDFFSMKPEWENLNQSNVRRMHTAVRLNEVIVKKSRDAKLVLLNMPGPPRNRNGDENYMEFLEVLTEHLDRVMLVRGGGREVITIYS
inactive: [1] -0.024 | [2] -0.006 | [3] -0.101 | [4] 0.14 | [5] 0.052 | [6] -0.113 | [7] 0.047

RBM6 (UniProt P78332)
inactive: [1] 0.146 | [3] -0.208 | [6] -0.09 | [10] -0.19 | [7] -0.16

RNF41 (UniProt Q9H4P4)
inactive: [2] -0.104 | [3] 0.082

RICTOR isoform 3 (UniProt Q6R327)
active: [3] 0.866
inactive: [4] -0.084 | [5] -0.584 | [10] 0.07 | [7] -0.223

SH2D1B (UniProt O14796)
UniProt O14796, sequence (O14796 whole entry, looked up): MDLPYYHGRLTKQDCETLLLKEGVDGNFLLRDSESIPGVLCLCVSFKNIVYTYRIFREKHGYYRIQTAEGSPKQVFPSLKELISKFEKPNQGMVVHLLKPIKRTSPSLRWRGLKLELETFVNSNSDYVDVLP
inactive: [1] 0.202 | [8] 0.042 | [4] -0.052 | [5] 0.095 | [9] 0.005 | [6] 0.027 | [10] 0.106 | [7] -0.004
active: [3] -1.57

SIK3 (UniProt H0Y4E8)
inactive: [1] 0.043 | [8] 0.135 | [5] 0.186 | [9] -0.167 | [6] -0.036 | [10] 0.179 | [7] -0.124
active: [3] -0.425

RNF26 (UniProt Q9BY78)
inactive: [2] -0.033 | [8] 0.095 | [9] 0.281

SDCBP isoform 2 (UniProt O00560)
inactive: [2] 0 | [8] 0.06 | [4] 0.008 | [5] -0.444 | [9] 0.13 | [10] -0.29 | [7] 0.033

RPS3A (UniProt D6R9B6)
inactive: [3] -0.124 | [7] -0.363

SH3PXD2B (UniProt A1X283)
inactive: [2] -0.115 | [3] -0.005 | [4] 0.035 | [5] 0.075 | [10] -0.054 | [7] 0.027

RBMY1E (UniProt A6NEQ0)
inactive: [1] 0.019 | [2] -0.024 | [8] 0.131 | [5] 0.134 | [9] 0.141 | [6] -0.032 | [10] 0.026 | [7] -0.01

SAP30 (UniProt O75446)
UniProt O75446, sequence (O75446 whole entry, looked up): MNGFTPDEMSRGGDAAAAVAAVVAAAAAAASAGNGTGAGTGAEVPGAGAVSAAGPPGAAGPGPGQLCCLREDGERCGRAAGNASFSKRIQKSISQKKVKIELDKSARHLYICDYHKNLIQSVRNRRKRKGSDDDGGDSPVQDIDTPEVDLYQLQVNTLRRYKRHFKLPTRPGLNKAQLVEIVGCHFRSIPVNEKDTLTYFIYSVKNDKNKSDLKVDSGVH
inactive: [1] 0.018 | [3] 0.085 | [4] 0.151 | [5] 0.111 | [6] 0.111 | [10] 0.041

SAMD4B (UniProt Q5PRF9)
UniProt Q5PRF9, sequence (Q5PRF9 whole entry, looked up): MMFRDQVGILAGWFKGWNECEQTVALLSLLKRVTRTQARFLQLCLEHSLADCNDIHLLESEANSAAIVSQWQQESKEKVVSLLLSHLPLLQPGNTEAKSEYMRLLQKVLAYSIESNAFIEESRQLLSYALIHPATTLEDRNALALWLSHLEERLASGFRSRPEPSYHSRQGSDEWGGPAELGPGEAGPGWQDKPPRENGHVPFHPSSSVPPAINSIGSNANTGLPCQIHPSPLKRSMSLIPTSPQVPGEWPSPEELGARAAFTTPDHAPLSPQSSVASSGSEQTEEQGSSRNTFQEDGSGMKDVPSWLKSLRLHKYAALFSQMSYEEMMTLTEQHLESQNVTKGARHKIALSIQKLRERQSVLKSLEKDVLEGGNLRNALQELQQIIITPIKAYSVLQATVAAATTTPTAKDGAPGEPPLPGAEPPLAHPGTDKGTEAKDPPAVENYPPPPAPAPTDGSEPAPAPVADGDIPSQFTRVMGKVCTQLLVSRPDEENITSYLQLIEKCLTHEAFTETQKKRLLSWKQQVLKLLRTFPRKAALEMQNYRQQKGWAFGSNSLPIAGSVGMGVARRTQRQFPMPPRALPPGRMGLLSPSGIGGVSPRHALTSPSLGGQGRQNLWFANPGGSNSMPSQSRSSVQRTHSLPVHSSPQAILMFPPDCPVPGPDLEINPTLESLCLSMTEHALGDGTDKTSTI
inactive: [1] 0.007 | [2] -0.024 | [8] 0.053 | [4] 0.133 | [5] 0.142 | [9] 0.04 | [6] 0.051 | [10] 0.05 | [7] 0.039

RNF220 isoform 3 (UniProt Q5VTB9)
inactive: [3] 0.086 | [5] 0.056

RALGPS2 (UniProt Q86X27)
inactive: [1] -0.249 | [2] 0.061 | [3] -0.045 | [4] 0.051 | [5] 0.141 | [6] 0.397 | [7] 0.029

RBM26 isoform 3 (UniProt Q5T8P6)
inactive: [3] -0.528

SCAMP2 (UniProt O15127)
UniProt O15127, sequence (O15127 whole entry, looked up): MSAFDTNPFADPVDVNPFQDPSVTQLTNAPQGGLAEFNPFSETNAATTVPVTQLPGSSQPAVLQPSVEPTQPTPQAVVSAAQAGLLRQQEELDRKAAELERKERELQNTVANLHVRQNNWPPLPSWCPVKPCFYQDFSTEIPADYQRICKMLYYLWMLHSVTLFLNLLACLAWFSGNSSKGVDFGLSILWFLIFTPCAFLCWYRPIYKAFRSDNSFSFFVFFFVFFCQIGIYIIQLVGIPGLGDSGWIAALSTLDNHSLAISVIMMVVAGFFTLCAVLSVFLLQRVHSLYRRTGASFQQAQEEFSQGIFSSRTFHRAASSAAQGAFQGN
inactive: [2] 0.09 | [3] 0.08 | [8] -0.019 | [4] 0.013 | [5] 0.003 | [9] 0.036 | [10] -0.093 | [7] -0.066

SCLT1 (UniProt Q96NL6)
inactive: [1] -0.046 | [2] -0.049 | [6] 0.005 | [10] -0.118 | [7] 0.129

SEMG2 (UniProt Q02383)
inactive: [2] -0.031 | [3] -0.148 | [4] -0.011 | [10] -0.031 | [7] 0.049

SAFB2 (UniProt K7EQU4)
inactive: [1] -0.129 | [2] 0.131 | [4] -0.042 | [6] -0.051 | [10] -0.31
